Gal4-VP16 FLuc: VP16 counterscreen qHTS for inhibitors of ROR gamma transcriptional activity. Drosophila S2 Gal4-VP16 UAS-luciferase, luminescence, 20 h. Potency, µM (titrated, usually from 53.6 µM), without a hit: at the top dose activity, negative = inhibition, actives largely listed as inhibitors. actives 3.5% (n = 310,000);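 further: Gal4-VP16 expression switched on by copper sulfate through the metallothionein promoter; nearly all actives have a fitted effect of over 50% in size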
KinaseGlo FLuc: Counterscreen for Luciferase (Kinase-Glo TM) Inhibition | Luciferin 4-monooxygenase (Photuris pensylvanica), Q27757 | Kinase-Glo luciferase, ATP luminescence, 8 min | Potency, µM (top dose mostly 38.3 µM), inactives show at the top dose activity change, negative = inhibition, most hits filed as inhibitors | actives 0.28% (n = 200,000); further: nearly all actives have a fitted effect of over 60% in size
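Compound is pinned into ATP-containing buffer (10 uM ATP, imidazole pH 7.2, 7 mM MgCl2). Kinase-Glo luciferase reagent is then added. Light output is recorded following an 8-min room-temperature incubation.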
RORgamma inh: qHTS for inhibitors of ROR gamma transcriptional activity. Potency, µM (doses to about 53.6 µM), for inactives: top-dose activity change, negative = inhibition, actives largely listed as inhibitors. actives 5.4% (n = 310,000). Drosophila S2 Gal4-RORgamma UAS-luciferase reporter, 20 h. Nuclear receptor ROR-gamma (Mus musculus), P51450; further: nearly all actives have a fitted effect of over 60% in size
Target sequence (P51450 whole entry, looked up, the tested form may be a part): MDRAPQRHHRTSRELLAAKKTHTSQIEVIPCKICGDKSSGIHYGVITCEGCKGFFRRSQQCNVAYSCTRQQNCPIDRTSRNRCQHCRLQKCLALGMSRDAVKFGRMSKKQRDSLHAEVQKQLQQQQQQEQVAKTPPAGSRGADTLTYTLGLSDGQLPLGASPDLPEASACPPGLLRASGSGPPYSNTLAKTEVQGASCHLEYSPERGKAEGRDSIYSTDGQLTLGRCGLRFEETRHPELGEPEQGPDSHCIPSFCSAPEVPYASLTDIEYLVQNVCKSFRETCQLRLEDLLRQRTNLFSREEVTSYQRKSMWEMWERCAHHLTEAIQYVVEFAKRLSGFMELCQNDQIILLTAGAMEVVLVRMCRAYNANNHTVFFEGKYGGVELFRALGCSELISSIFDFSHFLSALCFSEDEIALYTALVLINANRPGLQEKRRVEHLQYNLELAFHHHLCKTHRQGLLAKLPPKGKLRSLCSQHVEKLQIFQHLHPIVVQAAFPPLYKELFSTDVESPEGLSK
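ROR gamma transcriptional activity was tracked as Gal4-UAS luciferase output in stably transfected Drosophila Schneider cells, with compound added 1 hr before 700 uM copper sulfate induction and a 20 hr ambient-temperature incubation.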
Numbers without * were called inactive; ? = inconclusive; · = no result shown; [ ] = another dose, or the depositor's remark. Only some compounds are listed: those with a hit (about 6.4% of all), similar ones and a draw of the others. The call rests on the fitted dose curve; in most records, active means well fitted curve in the direction sought with a large enough effect; inconclusive means small, poorly fitted or top-dose-only effect, or another doubt; inactive means no such curve, though single readings can be large; an effect the other way counts as inactive or inconclusive. On the % scale 0 is the no-effect control and ±100 the full control effect; potency means the concentration at half of the fitted maximal effect.

SMILES	Gal4-VP16 FLuc	KinaseGlo FLuc	RORgamma inh
COCCn1c(=S)[nH]c2cc(C(=O)N3CCc4ccccc4C3)ccc2c1=O	-5%	0%	?
O=C(O)CSc1nnc(CSc2nc3ccccc3s2)n1-c1ccccc1	2%	-1%	-6%
COc1ccccc1NS(=O)(=O)c1ccc(NN=C2CCCC2)c([N+](=O)[O-])c1	18µM*	·	?
O=c1[nH]nc(Sc2ncnc3sccc23)n1CCc1ccccc1	?	-1%	16µM*
O=C(CSc1ccc(Cl)cc1)Nc1nnc(-c2cccc([N+](=O)[O-])c2)s1	?	0%	10µM*
O=C(CSc1nnc(CNC(=O)c2cccs2)o1)Nc1ccc(Cl)cc1	-12%	·	9%
c1ccc(-c2c3ccccc3nc3[nH]c4ccccc4c23)cc1	?	13%	11µM*
CCc1cc2c3c(c1)C1(C(=O)N3C(C)(C)C=C2C)C(C#N)=C(N)Oc2[nH]c(=O)[nH]c(=O)c21 (centres undefined)	?	·	-42%
CN(Cc1nc(-c2cccs2)no1)CC(O)c1ccccc1 (centres undefined)	-16%	-1%	40%
CCOC(=O)C(Sc1nnc(-c2ccncc2)o1)C(C)=O (centres undefined)	4.5µM*	1%	5µM*
CC(C)[C@@H](CC(=O)N[C@@H]1CCNC[C@H]1C(=O)N[C@H](CC(=O)N[C@@H](CCC(=O)O)CC(=O)O)Cc1c[nH]c2ccccc12)NC(=O)C[C@H](CO)NC(=O)[C@@H]1CNCC[C@H]1N	4%	1%	-1%
COC(=O)c1sccc1NC(=O)Nc1cccc(C)c1	-6%	·	18%
O=C(CN1C(=O)C2CCCCC2C1=O)Nc1nccs1 (centres undefined)	-12%	1%	8%
CC(C)(C)c1ccc(SCCc2cccnc2)cc1	22%	·	-14%
O=C(NN=C1CCC(c2ccccc2)CC1)c1cc2c(s1)CCCC2 (centres undefined)	-1%	5%	-12%
Cc1cccc(C(=O)NCCN2CCOCC2)c1[N+](=O)[O-]	-19%	0%	13%
CCC(=O)NC(=S)Nc1ccc(Cl)cn1	?	-1%	2.8µM*
CCOc1ccc(-n2cnc3sc(C)c(C)c3c2=O)cc1	0%	·	5%
CC(C)CO/N=C1/C[C@@H](O)[C@@H](O)[C@@H]2[C@@H]3C(=O)N(C(C)(C)C)C(=O)[C@H]3CC[C@H]12	-7%[10 µM]	·	13%[10 µM]
N#C/C(=C\c1ccco1)C(=O)NCc1ccccc1	10%	-1%	36%
O=C(CCc1nc2ccccc2[nH]1)NC1CCCCC1	-6%	2%	-26%
C=CCCCCCCCCCCCc1ccco1	?	0%	-17%
Cc1ccc(C(C)C)cc1OCCCCN1CCCC1	-4%	-1%	-2%
CC1CCCCC1NC(=S)NC(=O)c1sc2ccccc2c1Cl (centres undefined)	6%	2%	-9%
O=C(NCC1CCCO1)/C(=C\c1ccco1)NC(=O)c1ccc(Cl)cc1 (centres undefined)	-2%	5%	11%
SMILES	Gal4-VP16 FLuc	KinaseGlo FLuc	RORgamma inh
CCCCC(=O)N(Cc1ccc2c(c1)OCO2)Cc1nc2ccccc2c(=O)[nH]1	-22%	-4%	11µM*
C#CCCCO/N=C1/C[C@@H](O)[C@@H](O)[C@@H]2[C@@H]3C(=O)N(Cc4ccc5c(c4)OCO5)C(=O)[C@H]3CC[C@H]12	5%[10 µM]	·	-1%[10 µM]
Nc1ccc2nc(-c3ccccc3)c(-c3ccccc3)nc2c1	-5%	·	-29%
COc1ccc(CCC(=O)NNC(=S)NCc2ccc(F)cc2)cc1	-19%	0%	7.9µM*
COc1cc(C(C)=O)ccc1OCC(=O)N1CCc2ccccc2C1	0%	·	-11%
C/C(=N\NC(=O)CC#N)c1cc2ccccc2oc1=O	6.3µM*	-3%	6.3µM*
Fc1cc(Br)ccc1NC(=S)Nc1ccccc1	?	3%	?
c1cn(-c2ncnc3ccc(-c4ccoc4)cc23)cn1	?	·	4.5µM*
O=c1cnc2cnc(N3CCOCC3)nc2n1C[C@H]1CCCO1	0%	-2%	13%
CSc1ccc(CCNC(=O)CCc2nnc3ccc(N4CCC5(CC4)OCCO5)nn23)cc1	-9%	·	28%
Cc1c(N=Nc2c(-c3ccc([N+](=O)[O-])cc3)[nH]n(C(N)=S)c2=O)cccc1[N+](=O)[O-]	?	-2%	0.71µM*
Cc1ccc2sc(-c3ccc(NC(=O)CCN4C(=O)c5ccccc5C4=O)cc3)nc2c1	?	-1%	1.1µM*
COc1ccccc1NC(=O)C(=O)N/N=C/c1cccs1	3.2µM*	-8%	2µM*
CCC1CCCCN1C(=S)NC1CCCCC1 (centres undefined)	?	0%	10µM*
O=S(=O)(Oc1ccccc1N1CCCCC1)c1ccccc1	-2%	·	11%
O=C(CSC1CC(=O)N(c2ccc(C(=O)O)cc2)C1=O)Nc1ccc(Cl)cc1 (centres undefined)	-12%	-1%	-16%
Cc1ccc(OCc2nnc(SCC(=O)N3C(C)CCCC3C)o2)cc1 (centres undefined)	10%	·	4%
CCOCCCN(C)C1CCN(C(=O)c2oc3ccccc3c2NC(=O)Cc2ccc(F)cc2)CC1	5%	·	-2%
C=CCSc1nc2ccccc2n1C(=O)/C=C/c1cc(OC)c(OC)c(OC)c1	5µM*	-3%	3.5µM*
O=C(Cn1cncn1)N/N=C/c1cccc(Cl)c1	-4%	·	-7%
COC(=O)C1C(O)CC[C@H]2CN3CCc4c([nH]c5ccccc45)C3C[C@H]12 (some centres undefined)	-7%	0%	-6%
Clc1ccccc1/C=N/Nc1cc(N2CCOCC2)ncn1	?	·	27%
O=C(Cn1cncn1)N/N=C/c1cccnc1	1%	·	-2%
FC(F)(Cl)c1nnc2ccc(Sc3ccccn3)nn12	-9%	1%	1%
Cc1ccc(/C=N/NC(=O)c2ccc(Cn3cc([N+](=O)[O-])cn3)o2)cc1	-7%	10%	3%
SMILES	Gal4-VP16 FLuc	KinaseGlo FLuc	RORgamma inh
COCc1nnc(NC(=O)c2ccc(S(=O)(=O)N(CC(C)C)CC(C)C)cc2)o1	2.5µM*	1%	0.63µM*
CCN(CC)c1ccc2c(Cl)c(Br)c(=O)oc2c1	4µM*	-3%	?
O=C(NCc1nc2ccccc2[nH]1)c1cccc(S(=O)(=O)N2CCOCC2)c1	-2%	-6%	19%
COCCNc1nc(SC)nc2sc3c(c12)CCN(C)C3	-2%	·	5%
O=C(CCN1C(=O)C2C3C=CC(C4CC34)C2C1=O)Oc1ccc(Br)cc1 (centres undefined)	-4%	1%	1%
Cc1nc2cncnc2n(C2CC2)c1=O	8%	·	-20%
O=C(CSc1nnc(CCc2ccccc2)n1-c1ccc(Cl)cc1)c1ccccc1	?	-1%	11µM*
O=C(CC1SC2=NCCN2C1=O)Nc1ccccc1 (centres undefined)	-9%	-1%	43%

High-throughput results: PubChem BioAssay, National Center for Advancing Translational Sciences (NCATS)
